± gives the standard deviation of the averaged measurements. The full ranking holds about 25,000 sequences; the median of “ln(normalized median fluorescence intensity)” is about 8.9, and the highest 2% start at about 10. The list comes from a sample in which the highest values are over-represented; it also holds similar and randomly drawn sequences.
What follows are sequences tested on PfAP2-LT AP2 domain (GST-tagged) (assay: gcPBM binding intensity (ln(normalized median fluorescence intensity)); higher = stronger DNA binding).
In short: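 After 1 h on an Agilent 4 × 180k array of primer-extended double-stranded 36-bp intergenic genomic probes and negative controls, bound GST-tagged P. falciparum DNA-binding domains were detected with Alexa488 anti-GST antibody and scanned at 488 nm. The domains had been expressed in E. coli, and binding took place in 1× PBS with 1% milk, 0.2 mg/ml BSA, 0.5% salmon testes DNA and 0.03% Triton X-100. Binding intensity is the highest Masliner-normalised natural-log median intensity across replicate spots of either probe orientation.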

Sequence	gcPBM binding intensity (ln)
AAATTTGGCAAACACACACACACACCCACACCCACA [CACACA_site8095]	10.4 ± 0.19
TATATACATAGACACCCACACACAAAAAAAAAAAAA [CACACA_site8186]	9.43 ± 0.42
TAAATACAGACATACACACATACACCCACATATATA [CACACA_site547]	9.76 ± 0.38
ACGTTACATACATATACACACACATATATATATATA [CACACA_site8203]	9.93 ± 0.16
TATATACACAAACACACACACACATACACCCACATA [CACACA_site8504]	10.2 ± 0.16
AAAATACATAGACACACACACACACGGATATAAATA [CACACA_site7643]	10.2 ± 0.2
AAAATACACAGACACACACACATATAAATAAATATT [CACACA_site7871]	9.79 ± 0.19
ACCTGAAGAGTCAAACGTACAAATATTATAAAATGA [XGTACX_site3188]	8.77 ± 0.59
GTTTTGTACATATTCTCACACATATAAAAATACCCA [CACACA_site4446]	8.77 ± 0.42
TTAAAGCACCCATGCACACACACAAGGGAAAAGAAA [CACACA_site4289]	9.49 ± 0.4
TCAAAGCACCCATACACACACATATATATATATATA [CACACA_site4317]	10.2 ± 0.18
AAAAAAAAAATATACACACACACATACACATAAATA [CACACA_site3808]	9.92 ± 0.21
AAAAGATAATTATGCACACACACACCCCCACCCAAC [CACACA_site2570]	10.38 ± 0.064
TCCTGTTGAGAATGGCGTACATATAAATATTATATA [XGTACX_site1841]	8.55 ± 0.42
TTTAACGTTGAATATACACACATATATATATATATA [CACACA_site3698]	9.55 ± 0.042
TTTTTTTTTTTGTGGGTGCGTTTATAAAAACAGGAA	8.42 ± 0.33
TTTGAAATATATTTAGTGCATATATATTGATTATAA [GTGCAC_site9604]	8.39 ± 0.38
AATGTGTAGACACGCACACACAAAAAAATATTTATA [CACACA_site7384]	9.59 ± 0.36
AAAAAAGTAAAAAGTGCATGTAAAATATAAGTATCT [TGCATGCA_site55]	9.18 ± 0.61
AACTTTGGCAAACACACACACACACCCACACCCACA [CACACA_site588]	10.1 ± 0.42
TATATATATATAGACACACACACACCCATATATATA [CACACA_site4117]	9.94 ± 0.23
TATCAAAAAAAAAGTAGTACGATAATAGTTTCCCAA [XGTACX_site1812]	8.73 ± 0.4
AAAAAAGCAATATGATGTACATTTACTTTGTGAAAG [XGTACX_site4450]	8.73 ± 0.46

Sequence	gcPBM binding intensity (ln)
ATAAATAAAAACACAAAACAAAACAAAACAAAACAA [CACACA_negctrl_site1257]	8.82 ± 0.4
TGAAAATATTTTATATGTACATATATTATCAATACA [XGTACX_site92]	8.64 ± 0.38
AATTTATAAAAGAAGAGGACACATATAAATATAAAT [XGTACX_site59]	8.78 ± 0.52
CAAATACAGAAACACACACACATATACATATATATA [CACACA_site3498]	9.77 ± 0.19
GTTCATAAATTAAACACACACACACGGCTGGATACC [CACACA_site7545]	9.79 ± 0.26
AGTCTTTTACATTGCACACACATTTCTTTCCTTTTG [CACACA_site2988]	9.61 ± 0.36
AAAAAAAAAACACGCGCACACACACCCACCCACCCA [CACACA_site8689]	10.365 ± 0.0071
CTTATATGAAGCCTCTTTATTCATAAATAAGAATAA [TGCATGCA_negctrl_site120]	8.21 ± 0.38
TGATTTGTGCCGATTTGTACACATTTATATATATAT [XGTACX_site2154]	9.13 ± 0.35
TTCAAAGGGAAATTAACACACACATATATATATATA [CACACA_site8777]	9.71 ± 0.2
AAAAAAAAAAAAAAAACACACATATATGTATATATA [CACACA_site3276]	8.92 ± 0.35
AAAAAAAGGTAAAATTGTACATACGCACAAAAATAT [XGTACX_site2887]	9 ± 0.51
GACATATTCCCCCCCACACACACACCCACATACATA [CACACA_site2302]	11.1 ± 0.18
TATTTATTAAAACACACACACACACCCACAAAATAA [CACACA_site241]	10.04 ± 0.099
GGTATACTCAAGTATACACACATATATATATATATA [CACACA_site5746]	9.64 ± 0.49
GTTTGGTGGTGTTTTGGTACGTACGGGGGTGTATGT [XGTACX_site1211]	9.88 ± 0.16
TATATATATGGACACACACACATATAAATAAATAAA [CACACA_site4406]	9.71 ± 0.49
ACCCTATAGGTAACTACACACCGCATATTGTTTACT [CACACA_site7436]	9.15 ± 0.34
TAATTTTTGAAACACACACACATATATATATATATA [CACACA_site94]	9.885 ± 0.0071
TTGCCATTAATTTATACACACACATTTTAATTTTTT [CACACA_site8150]	9.16 ± 0.39
TACATACATAAACACACACACACATATATATATATA [CACACA_site8953]	10.2 ± 0.23
CATATACACGAACACACACACATATAAATAAATATA [CACACA_site6379]	9.74 ± 0.29
